# ELG1 genotoxic – genotoxicity induction in ELG1-luciferase HEK293T cells | HEK293T ELG1-luciferase reporter, luminescence, 16 h | Potency, µM (highest dose often 46 µM), without a hit: at the top dose activity change, positive = activation, hits mostly activators | 1.3% of 330,000 active; also: % of control where 0% means no effect; nearly all actives have a fitted effect of over 60% in size
#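 Screening used a luciferase reporter fused to human ELG1 in HEK293T cells. Luminescence was read on a CCD plate imager after 16 hr exposure and 30 min ONE-Glo incubation.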
# Rab9 promoter act – Rab9 promoter activation; Huh7 Rab9 promoter-luciferase reporter, luminescence, 24 h; Potency, µM (doses to about 9.22 µM), for inactives: at the top dose activation, negative = inhibition, usual class: activators; 2.8% of 320,000 active; also: % of control where 0% means no effect; nearly all actives have a fitted effect of over 60% in size
#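 Huh7 cells stably carrying a Rab9 promoter-luciferase reporter, 1500 cells per well in OP-MEM I with 10% FBS, treated with compound 24 hours at 37C. Luciferase activity read by luminescence after 10 minutes with Amplite reagent.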
# FLuc modulator – inhibits or activates purified firefly luciferase, miR-21 counter-screen; Potency, µM (series often up to 57.5 µM), without a hit: top-dose activity change, negative = inhibition, usual class: inhibitors; 6.9% of 360,000 active; P08659; AID 588342; purified FLuc, Km substrates, luminescence inhibition;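 also: plate controls were vehicle for no effect and reference inhibitor for full effect; nearly all actives have a fitted effect of over 55% in size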
# Target sequence (P08659 whole entry, looked up): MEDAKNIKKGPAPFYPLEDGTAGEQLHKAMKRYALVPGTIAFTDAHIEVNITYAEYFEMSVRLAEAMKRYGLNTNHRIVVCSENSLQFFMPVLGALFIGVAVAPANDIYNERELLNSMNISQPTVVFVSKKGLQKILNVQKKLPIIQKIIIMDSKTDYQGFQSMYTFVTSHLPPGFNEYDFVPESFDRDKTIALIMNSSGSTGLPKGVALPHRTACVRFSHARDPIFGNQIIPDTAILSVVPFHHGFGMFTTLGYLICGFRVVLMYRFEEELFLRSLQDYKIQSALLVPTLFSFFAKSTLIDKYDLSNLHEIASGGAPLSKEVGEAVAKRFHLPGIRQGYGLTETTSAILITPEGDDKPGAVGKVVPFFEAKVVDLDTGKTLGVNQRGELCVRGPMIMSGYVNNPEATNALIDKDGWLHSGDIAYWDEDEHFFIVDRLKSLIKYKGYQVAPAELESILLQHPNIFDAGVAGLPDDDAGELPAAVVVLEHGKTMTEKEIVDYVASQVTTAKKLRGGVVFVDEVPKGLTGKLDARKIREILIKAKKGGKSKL
#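 Purified P. pyralis luciferase, 10 nM final, with Km-level 10 uM D-luciferin and 10 uM ATP in 50 mM Tris acetate pH 7.5, 10 mM Mg acetate, 0.01% Tween-20, 0.05% BSA; 6-point qHTS titration about 60 µM downward; luminescence read.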
# SMN2 splice up – enhancers of SMN2 splice variant expression; HEK293 SMN2-luciferase splicing reporter, luminescence, 30-36 h; Potency, µM (doses to about 46.1 µM), inactives show at the highest dose activity change, positive = activation, actives largely listed as activators; 2.8% of 210,000 active; AID 1458; also: % of control where 0% means no effect; nearly all actives have a fitted effect of over 55% in size
#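 HEK293 cells carry an SMN2 […]–luciferase reporter in which exon 7 inclusion puts luciferase in frame. Cells were plated 10-12 h before compound addition, then incubated 30-36 h at 37C. ONE-Glo luminescence was read; sodium butyrate at 4.5 mM final served as control.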
# Luc counter – Kinase-Glo luciferase inhibition (counter-screen); Potency, µM (highest dose often 38.3 µM), inactives show at the top dose activity change, negative = inhibition, hits mostly inhibitors; AID 1379; Q27757; Kinase-Glo luciferase, ATP luminescence, 8 min; 0.28% of 200,000 active; also: % is scaled to controls: 0 for no effect and ±100 for the full control effect; nearly all actives have a fitted effect of over 60% in size
#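 Recombinant Kinase-Glo luciferase, 10 uM ATP (linear range), luciferin; imidazole pH 7.2 / KCl / MgCl2 / Tween / BSA buffer; 8 min RT; luminescence.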
# NPC1 promoter act – activates the NPC1 promoter; Huh7 NPC1 promoter luciferase reporter, 24 h; Potency, µM (titrated, usually from 9.22 µM), for the others: at the top dose activation, hits mostly activators; 2.4% of 320,000 active; AID 485313; also: % of control where 0% means no effect; nearly all actives have a fitted effect of over 60% in size
#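 Stably transfected Huh7 (NPC1 promoter→luciferase), 1500 cells/well in Opti-MEM + 10% FBS, 2 h settle, then compound 24 h at 37 °C. Luminescence after 10 min with Amplite reagent.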
# * hit, by the source's call; ? = inconclusive; · = not tested or not shown; [ ] = another dose, or the depositor's remark. Shown are actives, neighbours in structure and some others; about 7.5% of the full set was active somewhere. Calls follow the shape of the dose curve; as a rule, active = well fitted curve in the direction sought with a large enough effect; inconclusive = small, poorly fitted or top-dose-only effect, or another doubt; inactive = no such curve, though single readings can be large; an effect the other way counts as inactive or inconclusive. Potency is read from the fitted curve at half-maximal effect.
SMILES,ELG1 genotoxic,Rab9 promoter act,FLuc modulator,SMN2 splice up,Luc counter,NPC1 promoter act
COc1cc(C(=O)Nc2ccc3nc4n(c(=O)c3c2)CCCCC4)cc(OC)c1OC,-5.2%,2.0%,13.5µM*,29.8%,·,-2.3%
Cc1ccc(C(=O)COC(=O)c2ccc(Cl)c(N)c2)s1,13.8%,3.16µM*,1.35µM*,·,·,?
CC(C)c1cc(C(=O)Nc2cccc(Cl)c2)no1,?,0.891µM*,0.953µM*,11.2µM*,-25.7%,0.891µM*
CC(C)(C)c1ccc(-c2nnc(SCC(=O)c3ccc4c(c3)OCCO4)o2)cc1,-3.2%,-16.9%,23.9µM*,-40.4%,-1.5%,-2.3%
C1CCCNCC1,·,·,·,-3.2%,·,·
CC(=O)c1ccc(N=Nc2c(C)[nH]n(-c3ccccc3)c2=O)cc1,-1.9%,13.4%,-14.6%,·,·,15.7%
O=C(c1cc2ccccc2oc1=O)N(Cc1cccs1)C1CCS(=O)(=O)C1 (stereo not given),18.4µM*,?,19µM*,16.9%,-0.8%,29.6%
O=C(NC(=S)N(CCO)Cc1ccccc1)c1ccc(F)cc1Cl,1.5%,-0.3%[1.84 µM],-1.5%,·,·,-0.9%
O=Cc1cn(-c2ccccc2)nc1-c1ccccc1,0.1%,-0.8%,12µM*,·,·,4.1%
COc1ccc(C(=O)Oc2ccc(C(c3c(C)[nH][nH]c3=O)c3c(C)[nH][nH]c3=O)cc2)cc1,·,·,16.9µM*,19.9%,·,·
O=C(O)CSc1ccc(NC(=O)Nc2ccccc2F)cc1,2.3%,2.1%,12µM*,·,·,-1.6%
COCCCN1C(=O)c2ccc(C(=O)NCCc3ccccc3)cc2C1=O,?,?,6.01µM*,·,·,29.5%
Cc1ccc(C(=O)COC(=O)c2cccc(NC(=O)c3ccc([N+](=O)[O-])cc3[N+](=O)[O-])c2)cc1,?,1.41µM*,0.107µM*,?,-7.7%,0.398µM*
Cc1ccc(-c2noc(C3CC(=O)N(c4ccc5c(c4)OCCO5)C3)n2)cc1 (stereo not given),·,·,1.8%,·,·,·
CCOc1ccccc1C(=O)N/N=C/c1c[nH]c2ccccc12,0.4%,0.4%,?,-4.1%,4.0%,-9.1%
CCOC(=O)c1c(N=CN(C)C)c2cc([N+](=O)[O-])cnc2n1C,0.0%,0.5%,2.8%,·,·,-1.0%
O=C(/C=C/c1ccccc1)NCCc1ccccc1,20.6µM*,29.5%,19µM*,·,·,-4.4%
CNC(=S)N/N=C/c1ccco1,-1.2%,-1.4%,2.1%,·,·,0.2%
CCCNc1ccc(C(=O)OCC)cc1[N+](=O)[O-],?,?,26.9µM*,-10.6%,-1.1%,?
Cc1ccc(NC(=S)NCC(C)C)cc1,14.3%,14.3%,19µM*,?,-0.8%,10.8%
COC(=O)Cc1ccc(NC(=S)Nc2ccccn2)cc1,3.3%,?,21.3µM*,·,1.8%,14.4%
COc1ccccc1Nc1ncc2c(n1)CCN(Cc1cc(F)cc(F)c1)C2,·,·,1.4%,·,·,·
CCC(C)(C)C(=O)O[C@@H]1C[C@@H](C)C=C2C=C[C@H](C)[C@H](CC[C@@H]3C[C@@H](O)CC(=O)O3)[C@H]21,·,·,·,·,0.3%,·
CCc1nnc(NC(=O)c2nc(SCc3ccc(F)cc3)ncc2Cl)s1,·,·,12µM*,1.5%,·,·
CC(C)Oc1ccc(/C(O)=C2/C(=O)C(=O)N(CCN(C)C)C2c2ccco2)cc1 (stereo not given),?,?,21.3µM*,27.5%,2.3%,25.4%
SMILES,ELG1 genotoxic,Rab9 promoter act,FLuc modulator,SMN2 splice up,Luc counter,NPC1 promoter act
COc1ccc(-c2nn(-c3ccccc3)cc2C(=O)NCCCn2ccnc2)cc1,-3.4%,1.9%,-13.6%,-6.3%,1.8%,-3.1%
Cn1c(CNc2nc3ccccc3n2C)nc2ccccc21,9.5%,?,?,?,-4.8%,3.55µM*
Cc1c(NC(=O)c2cn3ccccc3n2)cccc1-n1cnnn1,13.2%,18.4%,?,·,·,24.8%
CN1C(=O)Cc2cc(S(=O)(=O)CCC(=O)Nc3ccc(Cl)cc3)ccc21,·,·,-1.7%,·,·,·
Cc1ccc(O)c(NC(=O)c2noc3c2CCCC3)c1,·,·,8.49µM*,11.2µM*,·,·
COc1ccccc1N1CCN(C(=O)c2cc(-c3ccc4c(c3)OCO4)on2)CC1,-6.2%,-1.0%,?,7.7%,-0.4%,0.8%
O=C(NCCc1ccccc1)c1ccncc1,?,3.55µM*,?,8.2%,-3.8%,28.9%
O=C(O)/C=C/c1cccc(NC(=O)Nc2ccc([N+](=O)[O-])cc2)c1,0.2%,4.5%,7.57µM*,·,·,-5.3%
Cc1cc(C(=O)COC(=O)c2ccc(O)cc2O)c(C)n1-c1ccccc1,?,?,2.13µM*,·,·,?
O=C(O)c1cccc(NC(=O)c2ccc(COc3ccc(Cl)cc3)cc2)c1,8.2%,3.16µM*,6.01µM*,·,·,?
O=c1c(N2CCc3ccccc3C2)csc2ccccc12,·,·,9.53µM*,·,·,·
COc1ccc2c(c1)C(=NN)c1cc(OC)ccc1-2,3.7%,?,10.7µM*,-10.0%,4.0%,28.8%
Cc1ccc(Cc2cnc(NC(=O)c3ccc4c(c3)CC(c3ccccc3)OC4=O)s2)cc1 (stereo not given),·,·,-0.1%,51.6%,·,·
Cc1ccc(C)c(-c2nc3cc(N)ccc3o2)c1,10.3µM*,?,13.5µM*,11.2µM*,-4.8%,20.2%
C=CCn1c(C)cc(C(=O)CSc2nc(N)cc(N)n2)c1C,2.8%,21.2%,21.3µM*,-0.9%,-2.1%,1.1%
CC1(C)Cc2nc3sc4c(=O)n(Cc5ccccc5)cnc4c3cc2CS1,1.7%,13.6%,-6.6%,-39.7%,3.4%,-1.0%
Cc1ccc(C(=O)COC(=O)CN2C(=O)C3C4CCC(C4)C3C2=O)cc1C (stereo not given),-2.9%,5.8%,-18.9%,·,·,1.2%
CC(C)(C)c1ccc(C(=O)NNc2ncnc3c2cnn3-c2ccccc2)cc1,·,·,-10.5%,·,·,·
O=C(Nc1ccc([N+](=O)[O-])cc1)C(=O)Nc1cccc(C(=O)O)c1,?,?,0.019µM*,·,·,?
Cc1cccc2c1-c1sc(C(=O)N3CCCCC3)cc1CO2,?,3.98µM*,13.5µM*,·,·,3.55µM*
O=C(O)/C=C\C(=O)Nc1ccccc1C#Cc1ccc(Br)cc1,12.6%,16.1%,26.9µM*,-5.2%,2.3%,-0.6%
COC(=O)c1ccc(C(NC(=O)OCc2ccccc2)/C(F)=C/[C@@H](C)C(=O)NCc2cc(C)on2)cc1 (stereo not given in full),·,·,·,0.2%,0.7%,·
